# Data published in PubChem BioAssay.
# The source made the active and inactive calls.
# System: Wnt5a (protein binding on small-molecule microarray)
# Experiment: Wnt5a binders on small-molecule microarray, primary screen, biophysical, 635/667 nm fluorescence (AID 1142);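 note: fluorescence read at 667 nm with signal to noise per printed feature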
# Details: 635 nm fluorescence, higher = more signal
row,Structure (SMILES),composite z-score
1,COc1ccc(C(=O)Nc2ccc(CN3C(=O)[C@@]4(O[C@@H](CCn5cc([C@H](O)c6ccccc6)nn5)[C@H]([Si](C)(C)c5ccc(OC)cc5)[C@H]4C)c4ccccc43)cc2)cc1,-0.0152
2,O=C1c2ccccc2[C@@]2(Cc3ccccc3N(CCN3CCOCC3)C2=O)[C@H](c2ccc(CO)cc2)N1Cc1ccccc1,-0.465
3,CC[C@@H]1C=C(C(=O)O)[C@H](c2ccco2)N1S(=O)(=O)c1ccc(C)cc1,-0.291
4,O=C1OCCC/C=C\[C@H]2OC34C=CCN(CCN5CCOCC5)C(=O)[C@H]3N(CCCO)C(=O)[C@@H]4C12 (some centres not stated),-0.196
5,COC(=O)[C@@]1(Cc2ccccc2)[C@H]2c3cc(C(=O)N4CCCC4)n(Cc4nc5ccccc5[nH]4)c3C[C@H]2CN1C(=O)c1ccccc1,0.0972
6,CC(C)c1ccc(NN2C(C(O)C(c3ccccc3)c3ccccc3)C=CC3C(=O)N(c4ccccc4)C(=O)C32)cc1 (configuration not stated),0.359
7,C#CCN(Cc1ccccc1Br)C(/C=C/c1ccccc1)CO (configuration not stated),-0.15
8,O=C1C2C=CC(C(O)c3c(F)cccc3Cl)N(Nc3ccccc3)C2C(=O)N1c1ccccc1 (configuration not stated),0.422
9,NC(=O)[C@@H]1[C@H]2C(=O)O[C@H](c3ccccc3)[C@H](c3ccccc3)N2[C@H](c2ccc(O)cc2)[C@@]12C(=O)Nc1ccc(C#CC3(O)CCCCCC3)cc12,-0.277
10,CCOC(=O)C[C@H]1[C@H](OC(=O)Cc2ccc3c(c2)OCO3)[C@@H](NC(=O)c2ccc3ccccc3c2)c2cc(OCCCO)ccc2N1C(=O)c1ccccc1,0.0819
11,CN(C)C(=O)[C@]1(Cc2ccccc2N=[N+]=[N-])N=C(c2ccc(OCCCO)cc2)O[C@@H]1c1ccccc1,0.8
12,COC(=O)c1c(CC[C@@H](CO)NC(=O)N[C@@H](C)Cn2cc(C3(O)CCCCC3)nn2)oc(C(C)=O)c1C(=O)OC,0.315
13,O=C1C2C=CC(C(O)c3ccc(F)cc3)N(Nc3ccccc3F)C2C(=O)N1c1ccccc1 (configuration not stated),-0.0864
14,O=C(c1ccccc1)N1Cc2ccccc2[C@@H]2OC(c3ccc(OCCCO)cc3)=N[C@]2(Cc2ccccc2)C1=O,0.624
15,C=C(COC)/C(=C/C[C@H](OC(=O)c1ccncc1)c1ccc(OCCO)cc1)c1cnc2ccccc2c1,0.638
16,COCCOC(=O)N1C(=O)[C@@]2(c3cc(C#CCNC(N)=O)ccc31)[C@H](C(=O)NC[C@H](O)c1ccccc1)[C@H]1C(=O)O[C@H](c3ccccc3)[C@H](c3ccccc3)N1[C@@H]2c1ccccc1OCCO,0.8
17,COc1ccc([C@H]2C[C@H]3C(Br)=C[C@@H]2C(=O)[C@]32CO2)cc1,-0.0556
18,C=CCOC(=O)[C@@H]1[C@H]2C(=O)O[C@H](c3ccccc3)[C@H](c3ccccc3)N2[C@H](c2ccc(OCCOC(=O)[C@@H]3C[C@@H]4C(=O)N[C@@H](Cc5ccccc5)C(=O)N4[C@@H]3c3ccc(O)cc3)cc2)[C@@]12C(=O)Nc1ccc(I)cc12,0.425
19,O=C1OCC=C[C@H]2OC34C=CCN(c5ccc6ccccc6c5)C(=O)[C@H]3N(CCCCCCO)C(=O)[C@@H]4[C@@H]12 (some centres not stated),-0.565
20,[N-]=[N+]=Nc1ccccc1C[C@]1(C(N)=O)N=C(c2ccc(OCCCO)cc2)O[C@H]1c1ccccc1,0.498
21,O=C1OCCC/C=C\[C@H]2OC34C=CCN(Cn5nnc6ccccc65)C(=O)[C@H]3N(CCO)C(=O)[C@@H]4C12 (some centres not stated),-0.212
22,COc1cc2c(cc1OC)CN(C(=O)[C@H]1[C@@H]3C(=O)O[C@@H](c4ccccc4)[C@@H](c4ccccc4)N3[C@@H](c3ccc(O)cc3)[C@]13C(=O)Nc1ccc(C#CC4=CCCCC4)cc13)CC2,0.657
23,Cc1ccc(S[C@]2(C(=O)NCC(C)C)CC(=O)N(Cc3cc(C(F)(F)F)cc(C(F)(F)F)c3)[C@@H]2c2ccc(CO)cc2I)cc1,-0.0088
24,CCCC[C@@H]1C[C@H]1[C@@H](NC(=O)c1ccco1)c1ccc(C(=O)OC)cc1,-0.195
25,O=C1O[C@H](c2ccccc2)[C@H](c2ccccc2)N2[C@H]1[C@@H](C(=O)O)[C@]1(C(=O)Nc3ccc(C#CC4=CCCCC4)cc31)[C@H]2c1ccccc1OCCO,1.02
26,CC(=O)N1Cc2ccccc2C[C@@]2(COC(c3ccc(OCCCO)cc3)=N2)C1=O,0.36

# System: not listed separately
# Experiment: cell viability in Huh7 cells, primary screen, cytotoxicity control for HCV replication inhibitor project, CellTiter-Glo luminescence, basal, 48 h (AID 1143);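 note: Huh7 hepatoma cells carrying a hepatitis C replication reporter with no stimulus; test concentration not given here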
# Details: Huh7 HCV replicon, higher = more signal, called active from +8 up or from −8 down
row,Structure (SMILES),z-score
1,C[N+](C)(C)CCCCNC(=O)[C@H]1C[C@H]2C(=O)N[C@@H](Cc3ccccc3)C(=O)N2[C@H]1c1ccc(O)cc1,0.0641 (inactive)
2,[N-]=[N+]=NCc1ccccc1C[C@]1(C(=O)N2CCOCC2)N=C(c2ccc(OCCCO)cc2)O[C@H]1c1ccccc1N=[N+]=[N-],-5.5 (inactive)
3,CC(=O)NCCCC[C@@H]1NC(=O)[C@@H]2C[C@H](C(=O)NCCCCN(C)C)[C@H](c3cccc(OCCO)c3)N2C1=O,0.344 (inactive)
4,COc1ccc(C(O)C2C=CC3C(=O)N(c4ccccc4)C(=O)C3N2Nc2ccc(C(C)C)cc2)cc1OCc1ccccc1 (configuration not stated),-0.0843 (inactive)
5,[N-]=[N+]=Nc1ccccc1[C@H]1OC(c2ccc(OCCCO)cc2)=N[C@@]1(Cc1ccccc1)C(=O)O,-1.1 (inactive)
6,O=C(NCc1ccccc1)[C@@]1(Cc2ccccc2)N=C(c2ccc(OCCCO)cc2)O[C@H]1c1ccccc1,-3.5 (inactive)
7,CCOC1=C2C(CN(S(=O)(=O)c3ccc(C)cc3)C2c2ccc(C)cc2)C2C(=O)N(c3ccccc3)C(=O)C2C1 (configuration not stated),-0.288 (inactive)
8,CCOC(=O)C[C@H]1[C@H](OC(=O)c2ccc(C(=O)c3ccccc3)cc2)[C@@H](NC(=O)c2ccc(-c3ccccc3)cc2)c2cc(OCCCO)ccc2N1C(=O)c1ccccc1,0.294 (inactive)
9,COCCOC(=O)N1C(=O)[C@@]2(c3cc(C#Cc4ccc(OC)cc4)ccc31)[C@H](c1ccc(O)cc1)N1[C@H](c3ccccc3)[C@H](c3ccccc3)OC(=O)[C@H]1[C@@H]2C(=O)NC[C@H](O)c1ccccc1,-3.94 (inactive)
10,COc1ccc(C(=O)O[C@H]2CC[C@]3(C)C4=C(CCC3C2(C)C)[C@]2(C)CC[C@H]([C@H](C)CCCC(C)C)[C@@]2(C)CC4)cc1 (some centres not stated),-1.02 (inactive)
11,COc1ccc(C(=O)Nc2ccc(CN3C(=O)[C@@]4(O[C@@H](CCn5cc([C@H](O)c6ccccc6)nn5)[C@H]([Si](C)(C)c5ccc(OC)cc5)[C@H]4C)c4ccccc43)cc2)cc1,-3.46 (inactive)
12,O=C1c2ccccc2[C@@]2(Cc3ccccc3N(CCN3CCOCC3)C2=O)[C@H](c2ccc(CO)cc2)N1Cc1ccccc1,-1.24 (inactive)
13,CC[C@@H]1C=C(C(=O)O)[C@H](c2ccco2)N1S(=O)(=O)c1ccc(C)cc1,0.433 (inactive)
14,O=C1OCCC/C=C\[C@H]2OC34C=CCN(CCN5CCOCC5)C(=O)[C@H]3N(CCCO)C(=O)[C@@H]4C12 (some centres not stated),0.732 (inactive)
15,COC(=O)[C@@]1(Cc2ccccc2)[C@H]2c3cc(C(=O)N4CCCC4)n(Cc4nc5ccccc5[nH]4)c3C[C@H]2CN1C(=O)c1ccccc1,-2.97 (inactive)
16,CC(C)c1ccc(NN2C(C(O)C(c3ccccc3)c3ccccc3)C=CC3C(=O)N(c4ccccc4)C(=O)C32)cc1 (configuration not stated),-0.29 (inactive)

row,Structure (SMILES),z-score
1,C#CCN(Cc1ccccc1Br)C(/C=C/c1ccccc1)CO (configuration not stated),-4.79 (inactive)
2,O=C1C2C=CC(C(O)c3c(F)cccc3Cl)N(Nc3ccccc3)C2C(=O)N1c1ccccc1 (configuration not stated),-0.165 (inactive)
3,NC(=O)[C@@H]1[C@H]2C(=O)O[C@H](c3ccccc3)[C@H](c3ccccc3)N2[C@H](c2ccc(O)cc2)[C@@]12C(=O)Nc1ccc(C#CC3(O)CCCCCC3)cc12,-0.0907 (inactive)
4,CCOC(=O)C[C@H]1[C@H](OC(=O)Cc2ccc3c(c2)OCO3)[C@@H](NC(=O)c2ccc3ccccc3c2)c2cc(OCCCO)ccc2N1C(=O)c1ccccc1,-0.23 (inactive)
5,CN(C)C(=O)[C@]1(Cc2ccccc2N=[N+]=[N-])N=C(c2ccc(OCCCO)cc2)O[C@@H]1c1ccccc1,-4.59 (inactive)
6,COC(=O)c1c(CC[C@@H](CO)NC(=O)N[C@@H](C)Cn2cc(C3(O)CCCCC3)nn2)oc(C(C)=O)c1C(=O)OC,-2.63 (inactive)
7,O=C1C2C=CC(C(O)c3ccc(F)cc3)N(Nc3ccccc3F)C2C(=O)N1c1ccccc1 (configuration not stated),0.486 (inactive)
8,O=C(c1ccccc1)N1Cc2ccccc2[C@@H]2OC(c3ccc(OCCCO)cc3)=N[C@]2(Cc2ccccc2)C1=O,-3.55 (inactive)
9,C=C(COC)/C(=C/C[C@H](OC(=O)c1ccncc1)c1ccc(OCCO)cc1)c1cnc2ccccc2c1,-0.593 (inactive)
10,COCCOC(=O)N1C(=O)[C@@]2(c3cc(C#CCNC(N)=O)ccc31)[C@H](C(=O)NC[C@H](O)c1ccccc1)[C@H]1C(=O)O[C@H](c3ccccc3)[C@H](c3ccccc3)N1[C@@H]2c1ccccc1OCCO,-0.417 (inactive)
11,COc1ccc([C@H]2C[C@H]3C(Br)=C[C@@H]2C(=O)[C@]32CO2)cc1,0.0402 (inactive)
12,C=CCOC(=O)[C@@H]1[C@H]2C(=O)O[C@H](c3ccccc3)[C@H](c3ccccc3)N2[C@H](c2ccc(OCCOC(=O)[C@@H]3C[C@@H]4C(=O)N[C@@H](Cc5ccccc5)C(=O)N4[C@@H]3c3ccc(O)cc3)cc2)[C@@]12C(=O)Nc1ccc(I)cc12,-1.28 (inactive)
13,O=C1OCC=C[C@H]2OC34C=CCN(c5ccc6ccccc6c5)C(=O)[C@H]3N(CCCCCCO)C(=O)[C@@H]4[C@@H]12 (some centres not stated),0.165 (inactive)
14,[N-]=[N+]=Nc1ccccc1C[C@]1(C(N)=O)N=C(c2ccc(OCCCO)cc2)O[C@H]1c1ccccc1,-2.27 (inactive)
15,O=C1OCCC/C=C\[C@H]2OC34C=CCN(Cn5nnc6ccccc65)C(=O)[C@H]3N(CCO)C(=O)[C@@H]4C12 (some centres not stated),-0.363 (inactive)
